Compound in this test: Nc1nc2c(ncn2[C@@H]2O[C@H](COP(=O)(O)OP(=O)(O)OP(=O)(O)O)[C@@H](O)[C@H]2O)c(=O)[nH]1 [guanosine triphosphate]
Put plainly: NP40-soluble protein abundance relative to vehicle (solubility fold change) (ratio); higher = more soluble protein in presence of GTP. Here is the method: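 Solubility proteome profiling in Jurkat crude lysate. Lysate was treated with Mg-GTP (0.1-10 mM) for 10 min at room temperature and 3 min at 37 °C, then solubilised with 0.8% NP40 and benzonase, followed by ultracentrifugation. Proteins were quantified by TMT10 LC-MS/MS; the value is the NP40-soluble abundance relative to the NP40-processed vehicle, from 3 independent experiments.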

± gives the standard deviation of the averaged measurements. Of roughly 5,400 targets only a part is listed; those with the largest changes were picked by preference.

Chain of UniProt Q13619 (Q13619 whole entry): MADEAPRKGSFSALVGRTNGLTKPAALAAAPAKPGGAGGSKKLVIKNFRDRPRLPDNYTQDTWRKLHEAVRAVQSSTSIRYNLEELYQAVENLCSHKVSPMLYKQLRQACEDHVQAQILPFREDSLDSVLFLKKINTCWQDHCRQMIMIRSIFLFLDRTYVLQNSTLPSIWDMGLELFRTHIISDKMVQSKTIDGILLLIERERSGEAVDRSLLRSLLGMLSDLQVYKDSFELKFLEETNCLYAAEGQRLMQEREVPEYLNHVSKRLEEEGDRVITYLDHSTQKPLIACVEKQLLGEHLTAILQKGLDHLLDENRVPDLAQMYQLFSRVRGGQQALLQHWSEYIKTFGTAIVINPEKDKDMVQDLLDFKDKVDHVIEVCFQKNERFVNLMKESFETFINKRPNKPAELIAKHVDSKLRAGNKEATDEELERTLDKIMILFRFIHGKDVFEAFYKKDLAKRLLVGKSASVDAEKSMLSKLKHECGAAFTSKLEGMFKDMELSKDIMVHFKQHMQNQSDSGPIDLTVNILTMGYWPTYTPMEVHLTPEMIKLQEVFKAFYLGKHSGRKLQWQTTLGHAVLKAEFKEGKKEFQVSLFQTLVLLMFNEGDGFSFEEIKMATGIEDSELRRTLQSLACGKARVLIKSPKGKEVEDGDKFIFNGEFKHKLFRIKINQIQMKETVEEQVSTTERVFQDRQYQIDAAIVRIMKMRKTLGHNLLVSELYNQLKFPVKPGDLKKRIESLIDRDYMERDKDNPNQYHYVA
Chain of UniProt Q16864 (Q16864 whole entry): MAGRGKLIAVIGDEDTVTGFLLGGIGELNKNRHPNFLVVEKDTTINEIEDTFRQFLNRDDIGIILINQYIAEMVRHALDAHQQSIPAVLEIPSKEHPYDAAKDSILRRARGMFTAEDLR
Chain of UniProt Q7Z3B4 (Q7Z3B4 whole entry): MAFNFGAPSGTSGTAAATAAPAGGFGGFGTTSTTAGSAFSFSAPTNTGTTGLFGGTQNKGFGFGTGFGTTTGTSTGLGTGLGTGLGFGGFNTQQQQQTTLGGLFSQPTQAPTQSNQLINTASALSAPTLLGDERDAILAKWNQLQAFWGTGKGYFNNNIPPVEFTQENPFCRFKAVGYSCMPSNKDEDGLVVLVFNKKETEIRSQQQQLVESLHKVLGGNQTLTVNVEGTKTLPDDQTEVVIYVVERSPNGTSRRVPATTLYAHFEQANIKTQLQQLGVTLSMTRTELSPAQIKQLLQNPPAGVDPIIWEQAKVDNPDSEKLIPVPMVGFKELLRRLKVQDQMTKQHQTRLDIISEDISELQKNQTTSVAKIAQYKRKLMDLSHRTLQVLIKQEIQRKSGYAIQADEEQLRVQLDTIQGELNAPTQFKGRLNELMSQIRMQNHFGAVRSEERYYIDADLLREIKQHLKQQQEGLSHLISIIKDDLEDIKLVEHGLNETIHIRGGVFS
Chain of UniProt P60891 (P60891 whole entry): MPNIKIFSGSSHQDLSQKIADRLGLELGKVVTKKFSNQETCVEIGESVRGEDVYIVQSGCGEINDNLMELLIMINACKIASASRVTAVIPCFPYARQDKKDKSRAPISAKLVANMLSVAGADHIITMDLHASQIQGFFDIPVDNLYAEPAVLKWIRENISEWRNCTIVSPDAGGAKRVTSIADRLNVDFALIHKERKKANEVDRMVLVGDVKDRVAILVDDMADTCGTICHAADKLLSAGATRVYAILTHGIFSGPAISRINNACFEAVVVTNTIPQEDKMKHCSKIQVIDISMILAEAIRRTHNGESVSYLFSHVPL
Chain of UniProt Q86Y37 (Q86Y37 whole entry): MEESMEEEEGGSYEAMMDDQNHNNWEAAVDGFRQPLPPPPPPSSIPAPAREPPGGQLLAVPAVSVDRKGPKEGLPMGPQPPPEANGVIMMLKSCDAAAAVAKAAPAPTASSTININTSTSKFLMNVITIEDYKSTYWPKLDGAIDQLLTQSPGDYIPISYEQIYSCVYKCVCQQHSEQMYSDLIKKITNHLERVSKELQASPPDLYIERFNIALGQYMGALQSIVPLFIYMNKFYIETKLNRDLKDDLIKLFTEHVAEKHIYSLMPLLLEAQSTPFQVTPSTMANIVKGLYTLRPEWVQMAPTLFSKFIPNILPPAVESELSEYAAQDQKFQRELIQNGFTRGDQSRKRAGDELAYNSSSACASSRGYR

For CUL4A (UniProt Q13619), the NP40-soluble protein abundance (concentration: 0.1mM) came to 1.07 ± 0.041; the NP40-soluble protein abundance (concentration: 0.5mM) came to 1.09 ± 0.077; the NP40-soluble protein abundance (concentration: 1mM) is 1.02 ± 0.045; the NP40-soluble protein abundance (concentration: 2mM) was found to be 1.03 ± 0.11; the NP40-soluble protein abundance (concentration: 4mM) amounted to 0.989 ± 0.09; the NP40-soluble protein abundance (concentration: 6mM) is 0.987 ± 0.076. The NP40-soluble protein abundance by setting is: (concentration: 8mM) 0.987 ± 0.061; (concentration: 10mM) 0.934 ± 0.042.

With UniProt Q86Y37|Q86Y37-4, the NP40-soluble protein abundance (concentration: 0.1mM) stood at 0.963 ± 0.063; the NP40-soluble protein abundance (concentration: 0.5mM) came to 0.923 ± 0.074; the NP40-soluble protein abundance (concentration: 1mM) came to 0.9527 ± 0.0029; the NP40-soluble protein abundance (concentration: 2mM) was 0.9274 ± 0.0067; the NP40-soluble protein abundance (concentration: 4mM) was 0.907 ± 0.091; the NP40-soluble protein abundance (concentration: 6mM) was found to be 0.905 ± 0.048. In addition, the NP40-soluble protein abundance stood at 0.87 ± 0.057 (concentration: 8mM) and 0.889 ± 0.054 (concentration: 10mM).

Turning to UniProt Q7Z3B4|Q7Z3B4-3, the NP40-soluble protein abundance is, setting by setting: (concentration: 0.1mM) 1.02 ± 0.051; (concentration: 0.5mM) 1 ± 0.021; (concentration: 1mM) 1 ± 0.038; (concentration: 2mM) 1.01 ± 0.032; (concentration: 4mM) 1.06 ± 0.062; (concentration: 6mM) 1.07 ± 0.065. For the same target, the NP40-soluble protein abundance (concentration: 8mM) worked out at 1.12 ± 0.055 and the NP40-soluble protein abundance (concentration: 10mM) turned out to be 1.18 ± 0.092.

For the target UniProt P60891, the NP40-soluble protein abundance (concentration: 0.1mM) stood at 1.03 ± 0.072; the NP40-soluble protein abundance (concentration: 0.5mM) stood at 1.15 ± 0.18; the NP40-soluble protein abundance (concentration: 1mM) stood at 1.18 ± 0.22; the NP40-soluble protein abundance (concentration: 2mM) was found to be 1.26 ± 0.25; the NP40-soluble protein abundance (concentration: 4mM) came to 1.29 ± 0.23; the NP40-soluble protein abundance (concentration: 6mM) turned out to be 1.3 ± 0.28. The NP40-soluble protein abundance reads like this: (concentration: 8mM) 1.28 ± 0.27; (concentration: 10mM) 1.26 ± 0.23.

In the case of UniProt Q16864|Q16864-2, the NP40-soluble protein abundance is, setting by setting: (concentration: 0.1mM) 0.906 ± 0.02; (concentration: 0.5mM) 0.931 ± 0.05; (concentration: 1mM) 1.032 ± 0.01; (concentration: 2mM) 1.04 ± 0.067; (concentration: 4mM) 0.999 ± 0.061; (concentration: 6mM) 1.02 ± 0.034. The NP40-soluble protein abundance was 0.992 ± 0.073 (concentration: 8mM) and 1.02 ± 0.027 (concentration: 10mM).

(Values after the supplement of paper PMC6411743.)
